Over roughly 1,400 sequences, “thermal melting temperature (Tm) of peptide-HLA complex” has its median near 60; the lowest 2% begin near 45. The sample as a whole holds a higher share of the lowest values than the screen did.
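Note: lysates heated 10 min at 37–73 °C, complexes pulled down with pan-HLA I antibody, peptide signal by DIA-MS relative to 37 °C, Tm where half the complex is unfolded.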

The target in this assay is HLA-B*07:02. Put plainly: thermal melting temperature (Tm) of peptide-HLA complex; higher = more thermostable pHLA complex. As to conditions: C1R-B*07:02.
For SPASRSISLL, the thermal melting temperature came to 57.1 °C.
Take IPSSHPVSL: the thermal melting temperature was determined as 56.2 °C.
Sequence NVKKVSLEL showed a thermal melting temperature of 44.3 °C.
Turning to RPLPGALGV, the thermal melting temperature was determined as 59 °C.
Consider NPRLNILDTL, for which the thermal melting temperature amounted to 51.2 °C.
For the sequence LPGISREAL, the thermal melting temperature turned out to be 41.3 °C.
Sequence QPRDPSSTL displayed a thermal melting temperature of 43.5 °C.
For RPDYRNITF, the thermal melting temperature is 61.7 °C.
LPRTVTQLV gave a thermal melting temperature of 45.6 °C.
Turning to SPASFLRSL, the thermal melting temperature is 40.6 °C.
On to RPRPGNILLQL, for which the thermal melting temperature is 55.6 °C.
In the case of GVRPFGVSL it was 57.4 °C.
APKSPSSEWL: the thermal melting temperature turned out to be 51.9 °C.
The figure for RPIESPGGSVL is 45.3 °C.
SPASRSISL returned a thermal melting temperature of 61 °C.
Consider APAPRPSL, for which the thermal melting temperature was 58.1 °C.
In the case of AVILRALSL it was 61.1 °C; in that of NPRNFSDNQL, 53 °C.
Sequence YPRAQLEVSAL gave a thermal melting temperature of 61.5 °C.
The figure for APAPPTTTTI is 61 °C; for FPHLREEIL it is 51.6 °C; for SPRFPAQYL it is 62.6 °C.
As to LPSKPSSTL, the thermal melting temperature turned out to be 58.1 °C.
RPISVIGGVSL: the thermal melting temperature came to 62.3 °C.
In turn, LPKDQGITL had a thermal melting temperature of 61.7 °C.
As to APRWLEEEAAL, the thermal melting temperature came out at 62.7 °C.
In turn, IPDHFRPPL displayed a thermal melting temperature of 60.4 °C.
Sequence IPIGGGTSV registered a thermal melting temperature of 41.6 °C.
Consider YPRMQVTVF, for which the thermal melting temperature is 61.9 °C.
As to SPAEPSVYATL, the thermal melting temperature came out at 62.8 °C.
With SPRDPVLTL, the thermal melting temperature was determined as 64.4 °C.
The sequence RPALPSTQQL came in with a thermal melting temperature of 57.6 °C.
HPREPLPPIQ displayed a thermal melting temperature of 51.3 °C.
The sequence IFSEVPVQL registered a thermal melting temperature of 42.1 °C.
With SPYPGLRLI, the thermal melting temperature worked out at 61.8 °C.
The figure for GPIYPGHGM is 59.2 °C; for VPNAGRGLV it is 58.5 °C.
As to FPNIPGKSL, the thermal melting temperature was 62 °C.
Regarding SPGPSRPGL, the thermal melting temperature was determined as 56.1 °C.
As for KPFDQTTISL, the thermal melting temperature is 61.3 °C.
The sequence SPAFSTRVL came in with a thermal melting temperature of 60.3 °C.
Turning to VPMPLPTVL, the thermal melting temperature was found to be 62.6 °C.
Regarding LPNGRDTPAL, the thermal melting temperature was 59.2 °C.
In turn, TPMPKDVRQSL returned a thermal melting temperature of 44.5 °C.
The figure for APAGLPRETL is 58.1 °C; for KPHLPSVTYL it is 60.8 °C; for APDKHHITPLL it is 43.7 °C.
The sequence RPAGPVAVGI came in with a thermal melting temperature of 43.3 °C.
In turn, SPRVQFQSL yielded a thermal melting temperature of 61.7 °C.
In turn, KPINVRVTTM showed a thermal melting temperature of 56 °C.
For the sequence RPAEVGGMQL, the thermal melting temperature amounted to 59.1 °C.
The sequence QPASFAVSL came in with a thermal melting temperature of 62.8 °C.
In the case of APSGGRLLSA it was 60.1 °C; in that of VIRELSRAL, 45.3 °C; in that of LPRQPPMSL, 66.1 °C.
In turn, HPREPALGP registered a thermal melting temperature of 55.3 °C.

The record behind these values is the supplement of paper PMC7726561.
